Reference: PubChem BioAssay (NCI)
About 83,000 compounds went through this panel and 20% of them were active in at least one assay; those are over-represented in the sample as a whole.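 48-hour exposure, single concentration, 96-well plates; percent growth endpoint where 0 means no net growth. Active: below 10.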 Activity calls are given as the source filed them.

Key:
Test in all cases: NCI-60 one-dose screen, 48 h (100 = growth as untreated, 0 = no growth, -100 = all killed)
Conditions in all cases: 10 µM unless noted
NCI-H23 lung = system: NCI-H23 lung
NCI-H226 lung = system: NCI-H226 lung
NCI-H322M lung = system: NCI-H322M lung
HOP-62 NSCLC = system: HOP-62 NSCLC
NCI-H460 lung = system: NCI-H460 lung
HOP-92 NSCLC = system: HOP-92 NSCLC
NCI-H522 lung = system: NCI-H522 lung
A549/ATCC NSCLC = system: A549/ATCC NSCLC
786-0 renal = system: 786-0 renal
COLO 205 colon = system: COLO 205 colon
DU-145 prostate = system: DU-145 prostate
K-562 leukemia = system: K-562 leukemia
MALME-3M melanoma = system: MALME-3M melanoma
MDA-MB-231 breast = system: MDA-MB-231 breast
RXF 393 renal = system: RXF 393 renal
SF-268 CNS = system: SF-268 CNS
SF-295 CNS = system: SF-295 CNS
SF-539 CNS = system: SF-539 CNS
UACC-257 melanoma = system: UACC-257 melanoma
M14 melanoma = system: M14 melanoma

Measured: growth

CS(=O)(=O)Nc1cc(-c2ccc3ncnc(Nc4ccc(F)c(Cl)c4)c3c2)cnc1Cl
active: NCI-H322M lung 3.88% | HOP-92 NSCLC -23.6% | A549/ATCC NSCLC 1.72% | 786-0 renal 7.37% | COLO 205 colon -57.2% | MALME-3M melanoma -15.5% | MDA-MB-231 breast 5.12% | RXF 393 renal -34.2% | SF-295 CNS -17.5% | SF-539 CNS 6.35% | UACC-257 melanoma 4.62% | M14 melanoma 5.92%
inactive: NCI-H23 lung 16.9% | NCI-H226 lung 17.6% | HOP-62 NSCLC 15.1% | NCI-H460 lung 10.6% | NCI-H522 lung 14% | DU-145 prostate 16.3% | K-562 leukemia 18.7% | SF-268 CNS 12.3%

Cc1ccc(Cc2cnc(NC(=O)c3cc(C)oc3C)s2)cc1
inactive: NCI-H23 lung 76.1% | NCI-H226 lung 90.4% | NCI-H322M lung 70.8% | HOP-62 NSCLC 86% | NCI-H460 lung 31.3% | HOP-92 NSCLC 79.1% | NCI-H522 lung 57.3% | A549/ATCC NSCLC 55% | 786-0 renal 76.8% | COLO 205 colon 115% | DU-145 prostate 75.6% | K-562 leukemia 29.5% | MALME-3M melanoma 85.2% | MDA-MB-231 breast 79.6% | RXF 393 renal 58.7% | SF-268 CNS 67.8% | SF-295 CNS 66.6% | SF-539 CNS 76.8% | UACC-257 melanoma 94.2% | M14 melanoma 70.8%

Cc1ccc(C(=O)Nc2nc3c(s2)CN(Cc2ccccc2)CC3)cn1
inactive: NCI-H23 lung 80.5% | NCI-H226 lung 88.8% | NCI-H322M lung 92.9% | HOP-62 NSCLC 88.5% | NCI-H460 lung 101% | HOP-92 NSCLC 97.5% | NCI-H522 lung 65.9% | A549/ATCC NSCLC 75.4% | 786-0 renal 85.1% | COLO 205 colon 87.4% | DU-145 prostate 98% | K-562 leukemia 36.8% | MALME-3M melanoma 87.1% | MDA-MB-231 breast 100% | RXF 393 renal 102% | SF-268 CNS 91% | SF-295 CNS 89.6% | SF-539 CNS 103% | UACC-257 melanoma 92.9% | M14 melanoma 79.9%

COc1ccc(-c2nnc3n(C)c(=O)c4ccccc4n23)cc1O
inactive: NCI-H23 lung 41.4% | NCI-H226 lung 76.8% | NCI-H322M lung 44.6% | HOP-62 NSCLC 20.3% | NCI-H460 lung 12% | HOP-92 NSCLC 67.3% | NCI-H522 lung 15.6% | A549/ATCC NSCLC 16.5% | 786-0 renal 30.8% | COLO 205 colon 16.6% | DU-145 prostate 27.1% | MALME-3M melanoma 70.8% | MDA-MB-231 breast 36.4% | SF-268 CNS 54.1% | SF-295 CNS 11.6% | UACC-257 melanoma 49.8%
active: K-562 leukemia 9.1% | RXF 393 renal -11.7% | SF-539 CNS -3.83% | M14 melanoma 3.13%

COc1ccc(-c2cc(-c3cc(OC)c(OC)c(OC)c3)c(C#N)c(=O)n2CCCCC(=O)O)cc1
inactive: NCI-H23 lung 96.7% | NCI-H226 lung 104% | NCI-H322M lung 98.4% | HOP-62 NSCLC 96.8% | NCI-H460 lung 96% | HOP-92 NSCLC 93.6% | NCI-H522 lung 87.3% | A549/ATCC NSCLC 93.9% | 786-0 renal 97.5% | COLO 205 colon 115% | DU-145 prostate 98.2% | K-562 leukemia 88% | MALME-3M melanoma 114% | MDA-MB-231 breast 81.6% | RXF 393 renal 99.2% | SF-268 CNS 86.9% | SF-295 CNS 95% | SF-539 CNS 94.4% | UACC-257 melanoma 103% | M14 melanoma 98%

C=C1CCC2C3(C)COC(c4ccc(NC(C)=O)cc4)OC3CCC2(C)C1C/C=C1/C(=O)OCC1O (stereo not given)
inactive: NCI-H23 lung 36.4% | NCI-H226 lung 64.5% | NCI-H322M lung 89% | HOP-62 NSCLC 85.5% | NCI-H460 lung 66.2% | HOP-92 NSCLC 72.6% | NCI-H522 lung 29.5% | A549/ATCC NSCLC 35.9% | 786-0 renal 57.1% | COLO 205 colon 82.6% | DU-145 prostate 108% | K-562 leukemia 18.7% | MALME-3M melanoma 66.6% | MDA-MB-231 breast 87.3% | RXF 393 renal 62.6% | SF-268 CNS 94% | SF-295 CNS 25.1% | SF-539 CNS 69.6% | UACC-257 melanoma 30.5% | M14 melanoma 76.3%

CC(C)(C)c1cc(C(C)(C)c2ccccc2)cc(Cc2cc(C(C)(C)c3ccccc3)cc(C(C)(C)C)c2O)c1O
inactive: NCI-H23 lung 108% | NCI-H226 lung 90.9% | NCI-H322M lung 97.1% | HOP-62 NSCLC 108% | NCI-H460 lung 105% | HOP-92 NSCLC 55.1% | NCI-H522 lung 79.2% | A549/ATCC NSCLC 101% | 786-0 renal 103% | COLO 205 colon 123% | DU-145 prostate 123% | K-562 leukemia 48% | MALME-3M melanoma 97.4% | MDA-MB-231 breast 105% | RXF 393 renal 95.5% | SF-268 CNS 98.4% | SF-295 CNS 116% | SF-539 CNS 101% | UACC-257 melanoma 105% | M14 melanoma 116%

O=C(c1ccc(Nc2nccc(NCCCNc3ccnc4cc(Cl)ccc34)n2)cc1)N1CCCCC1
inactive: NCI-H23 lung 32.4% | NCI-H226 lung 84.9% | NCI-H322M lung 57.6% | HOP-62 NSCLC 57.5% | NCI-H460 lung 11.3% | HOP-92 NSCLC 64.3% | NCI-H522 lung 38.2% | A549/ATCC NSCLC 19.1% | 786-0 renal 32.9% | COLO 205 colon 27.2% | DU-145 prostate 39.1% | K-562 leukemia 18.8% | MALME-3M melanoma 17.2% | MDA-MB-231 breast 36.2% | RXF 393 renal 61% | SF-268 CNS 36.5% | SF-295 CNS 37.2% | SF-539 CNS 35.5% | UACC-257 melanoma 36.7% | M14 melanoma 35%

COc1ccc(/C(C)=C(\c2ccc(OCCN3CCCCCC3)cc2)c2ccc(OC(=O)C3CCCCC3)cc2)cc1
active: NCI-H23 lung -74% | NCI-H226 lung -62.4% | NCI-H322M lung 5.75% | HOP-62 NSCLC -73.4% | NCI-H460 lung -65.6% | HOP-92 NSCLC -88.9% | NCI-H522 lung -67.6% | A549/ATCC NSCLC -32.9% | 786-0 renal -84.2% | COLO 205 colon -63% | DU-145 prostate -12.1% | K-562 leukemia -23.5% | MALME-3M melanoma -81.2% | MDA-MB-231 breast -84.1% | RXF 393 renal -83.1% | SF-268 CNS -30.6% | SF-295 CNS -90.3% | SF-539 CNS -85.4% | UACC-257 melanoma -71.4% | M14 melanoma -70.4%

COc1ccc(CCNC(=O)COc2cc3c(Nc4ccc(F)c(Cl)c4)ncnc3cc2OC)cc1OC
inactive: NCI-H23 lung 92.5% | NCI-H226 lung 98.5% | NCI-H322M lung 27.3% | HOP-62 NSCLC 95.7% | NCI-H460 lung 95.7% | HOP-92 NSCLC 87.9% | NCI-H522 lung 70.2% | A549/ATCC NSCLC 84.8% | 786-0 renal 89.4% | COLO 205 colon 102% | DU-145 prostate 58% | K-562 leukemia 112% | MALME-3M melanoma 86.9% | MDA-MB-231 breast 94.4% | RXF 393 renal 96% | SF-268 CNS 85.7% | SF-295 CNS 98.1% | SF-539 CNS 103% | UACC-257 melanoma 110% | M14 melanoma 101%

C=C[C@]1(C)C=C2CC[C@@H]3C(C)(C)C(=O)CC[C@@]3(C)[C@@H]2CC1
inactive: NCI-H23 lung 104% | NCI-H226 lung 126% | NCI-H322M lung 77% | HOP-62 NSCLC 105% | NCI-H460 lung 109% | HOP-92 NSCLC 97.7% | NCI-H522 lung 94.6% | A549/ATCC NSCLC 101% | 786-0 renal 98.6% | COLO 205 colon 116% | DU-145 prostate 108% | K-562 leukemia 95.3% | MDA-MB-231 breast 111% | RXF 393 renal 127% | SF-268 CNS 97.6% | SF-295 CNS 101% | SF-539 CNS 103% | UACC-257 melanoma 106% | M14 melanoma 103%
active: MALME-3M melanoma 1.04%

Nc1nc(CSc2n[nH]c(N)n2)nc(Nc2ccccc2)n1
inactive: NCI-H23 lung 102% | NCI-H226 lung 101% | NCI-H322M lung 97.8% | HOP-62 NSCLC 106% | NCI-H460 lung 103% | HOP-92 NSCLC 95.4% | NCI-H522 lung 93.4% | A549/ATCC NSCLC 102% | 786-0 renal 96% | COLO 205 colon 109% | DU-145 prostate 104% | K-562 leukemia 99.1% | MALME-3M melanoma 104% | MDA-MB-231 breast 105% | RXF 393 renal 114% | SF-268 CNS 93.1% | SF-295 CNS 97.6% | SF-539 CNS 102% | UACC-257 melanoma 107% | M14 melanoma 105%

c1ccc(-c2cc(-c3cc(-c4ccccc4)on3)no2)cc1
inactive: NCI-H23 lung 74.9% | NCI-H226 lung 98.8% | NCI-H322M lung 89.9% | HOP-62 NSCLC 107% | NCI-H460 lung 45% | HOP-92 NSCLC 86.1% | NCI-H522 lung 62.2% | A549/ATCC NSCLC 78.9% | 786-0 renal 106% | COLO 205 colon 94.2% | K-562 leukemia 77.7% | MALME-3M melanoma 114% | MDA-MB-231 breast 105% | RXF 393 renal 74.8% | SF-268 CNS 90.1% | SF-295 CNS 82.2% | SF-539 CNS 91.3% | UACC-257 melanoma 79.6% | M14 melanoma 109%
active: DU-145 prostate 9.62%

COc1ccc(/C=N/C2=C(C#N)C(c3ccccc3)c3c(ccc4ccccc34)O2)cc1 (stereo not given)
inactive: NCI-H23 lung 36.9% | NCI-H226 lung 33.8% | NCI-H322M lung 40.9% | HOP-62 NSCLC 35.5% | NCI-H460 lung 15.5% | HOP-92 NSCLC 53.9% | A549/ATCC NSCLC 41.9% | 786-0 renal 29.2% | DU-145 prostate 24.6% | MALME-3M melanoma 47.5% | MDA-MB-231 breast 33.4% | SF-268 CNS 50.7% | SF-295 CNS 10.9% | UACC-257 melanoma 61.8% | M14 melanoma 11.8%
active: NCI-H522 lung 2.3% | COLO 205 colon 0.29% | K-562 leukemia 8.18% | RXF 393 renal -8.72% | SF-539 CNS 6.89%
